Experiment [1] concerns Zika virus NS2B-NS3 protease (unlinked complex). The experiment can be described thus: Primary screen GU Rhodamine qHTS for Zika virus inhibitors: Unlinked NS2B-NS3 protease assay (AID 1347159). Further: nearly all actives have a fitted effect of over 60% in size. In short, it runs like this: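 Unlinked NS2B/NS3, 25 nM; Rhod110 peptide, 1.5 microM; compounds, up to 114 microM. Reaction run 15 min at RT in 10 mM Tris-HCl pH 8.0, 0.01% Tween 20; kinetic fluorescence change fitted with a 4-parameter Hill model.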

In experiment [2] the test system is Zika virus NS2B-NS3 protease (linked construct). The experiment can be described thus: Primary screen NINDS Rhodamine qHTS for Zika virus inhibitors (AID 1347160). Further: nearly all actives have a fitted effect of over 55% in size. In short, it runs like this:
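Single-chain NS2B-NS3 protease, 25 nM, pH 8.0; compounds preincubated 15 min. Activity: Rhodamine110 release from 1.5 microM substrate over 15 min, room temperature, data fitted to 4-parameter Hill.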

Each structure is given as a SMILES string. Inconclusive results are not listed. Where a call stands in place of a potency, no number is given. A number with no mark means an inactive call. Calls of active or inactive are those of the source. The call rests on the fitted dose curve; in most records, active means well fitted inhibition curve with a large enough effect; inconclusive means small, poorly fitted or top-dose-only effect; inactive means no such curve, though single readings can be large or run the other way.

Turning to `CC1(C)CC2C(O)c3cocc3CC(C)(O)C2C1` (stereo not drawn), the Potency entry in experiment [1] and in experiment [2] was “inactive” each time.
Turning to `CC(C)C(CO)Nc1nc(Nc2cc(N)cc(Cl)c2)c2ncn(C(C)C)c2n1` (stereo not drawn), the Potency entry in experiment [1] and in experiment [2] was “inactive” each time.
With `CC[C@H](CO)Nc1nc(NCc2ccc(-c3ccccn3)cc2)c2ncn(C(C)C)c2n1`, the Potency entry in experiment [1] and in experiment [2] was “inactive” each time.
For `CCCCNc1ccc(-c2ccc(CN3CCOCC3)cn2)c(NC2CCC(O)CC2)c1` (stereo not drawn), the Potency entry in experiment [1] and in experiment [2] was “inactive” each time.
On to `COC(=O)c1ccnc(-c2cc(C(=O)NCCc3ccccc3)ccn2)c1`, for which the Potency entry in experiment [1] and in experiment [2] was “inactive” each time.
Turning to `Cc1nc2ccc(Oc3ccc(F)cc3)cc2c(=O)n1C[C@H]1CCCN(C(C)C)C1`, the Potency entry in experiment [1] and in experiment [2] was “inactive” each time.
Regarding `C=C(C)C(=O)O[C@H]1CC2=CC(C/C(C)=C\[C@H]3OC(=O)C(=C)[C@H]13)OC2=O` (stereo partly drawn), the Potency entry in experiment [1] and in experiment [2] was “inactive” throughout.
Regarding `CC1C(=O)OCC2=CCN3CCC(OC(=O)C(C)(O)C1(C)O)C23` (stereo not drawn), the Potency result in experiment [1] and in experiment [2] was “inactive” in each case.
Regarding `N#Cc1c(Oc2ccc(F)c(NC(=O)Cc3cccc(C(F)(F)F)c3)c2)ccc2nc(NC(=O)C3CC3)sc12`, the Potency entry in experiment [1] and in experiment [2] was “inactive” each time.
Take `c1cc(OCCCN2CCCCC2)ccc1CN1CCCCC1`: the Potency result in experiment [1] and in experiment [2] was “inactive” each time.
For `Cc1c(CN2CCN(C(=O)C(C)O)CC2)sc2c(N3CCOCC3)nc(-c3cnc(N)nc3)nc12` (stereo not drawn), the Potency entry in experiment [1] and in experiment [2] was “inactive” throughout.
As to `COc1cc(O)cc(C)c1C(=O)OC1C(CO)OC(OC2C(O)C(O)C(O)C(O)C2O)C(O)C1O` (stereo not drawn), the Potency entry in experiment [1] and in experiment [2] was “inactive” each time.
As for `C[C@H]1Oc2cc(cnc2N)-c2c(nn(C)c2C#N)CN(C)C(=O)c2ccc(F)cc21`, the Potency entry in experiment [1] and in experiment [2] was “inactive” each time.
For the molecule `CC[C@]12C=CCN3CC[C@@]4(c5cc([C@@]6(C(=O)OC)C[C@H]7C[C@@H](C(C)(F)F)CN(Cc8c6[nH]c6ccccc86)C7)c(OC)cc5N(C)[C@H]4[C@@](O)(C(=O)OC)[C@@H]1OC(C)=O)[C@@H]32`, the Potency entry in experiment [1] and in experiment [2] was “inactive” each time.
`O=C(CO)[C@@H](O)[C@H](O[C@@H]1O[C@H](CO)[C@H](O)[C@H](O)[C@H]1O)[C@H](O)CO`: the Potency result in experiment [1] and in experiment [2] was “inactive” throughout.
Turning to `CO[C@H]1C[C@@H]2CC[C@@H](C)[C@@](O)(O2)C(=O)C(=O)N2CCCC[C@H]2C(=O)O[C@H]([C@H](C)C[C@@H]2CC[C@@H](OP(C)(C)=O)[C@H](OC)C2)CC(=O)[C@H](C)/C=C(\C)[C@@H](O)[C@@H](OC)C(=O)[C@H](C)C[C@H](C)/C=C/C=C/C=C/1C`, the Potency result in experiment [1] and in experiment [2] was “inactive” throughout.
As for `O=C(/C=C/c1ccccc1)OC[C@]12O[C@H]1[C@@H](O)[C@@H]1C=CO[C@@H](O[C@@H]3O[C@H](CO)[C@@H](O)[C@H](O)[C@H]3O)[C@@H]12`, the Potency result in experiment [1] and in experiment [2] was “inactive” in each case.
Turning to `CC(=O)O[C@@H]1C[C@H](O)[C@@]23CO[C@H](O)[C@]1(C)C2C[C@@H](O)[C@]1(C)C3C(=O)[C@H](OC(C)=O)[C@@]2(C)[C@H](c3ccoc3)C[C@H]3O[C@]321` (stereo partly drawn), the Potency entry in experiment [1] and in experiment [2] was “inactive” in each case.
With `COc1cc(O)cc(/C=C/c2ccc(O[C@@H]3O[C@H](CO)[C@@H](O)[C@H](O)[C@H]3O)cc2)c1`, the Potency entry in experiment [1] and in experiment [2] was “inactive” throughout.
For `CC(C)(C)OC(=O)N1CCC(OCc2nc(-c3ccncc3)no2)CC1`, the Potency result in experiment [1] and in experiment [2] was “inactive” each time.
`O=C(CN1C(=O)C2(CCCC2)NCC1c1cc(F)cc(F)c1)Nc1ccc2c(c1)CC1(C2)C(=O)Nc2ncccc21` (stereo not drawn): the Potency result in experiment [1] and in experiment [2] was “inactive” each time.
Regarding `O=C1C=CC(O)(/C=C/C(=O)OC[C@H]2O[C@@H](Oc3ccc(O)cc3)[C@H](O)[C@@H](O)[C@@H]2O)C=C1`, the Potency result in experiment [1] and in experiment [2] was “inactive” in each case.
Turning to `O=C(NCC(O)CO)c1ccncc1Nc1ccc(I)cc1F` (stereo not drawn), the Potency entry in experiment [1] and in experiment [2] was “inactive” throughout.
For `CC(C)(C)NCCCNC(=O)c1cccc(Br)c1`, the Potency result in experiment [1] and in experiment [2] was “inactive” in each case.
As for `CCC(C)C(=O)OC1CC(O)C23C4OCC5(C(O)CC2C1(C)C(O)O4)C3C(=O)C(O)C1(C)C(O)(c2ccoc2)CC2OC251` (stereo not drawn), the Potency entry in experiment [1] and in experiment [2] was “inactive” each time.
Turning to `CC(C)(O)CC(CO)NC(=O)CC(O)CC(=O)Cc1ccccc1` (stereo not drawn), the Potency entry in experiment [1] and in experiment [2] was “inactive” each time.
Regarding `C[C@H]1O[C@@H](O[C@H]2CC[C@@]3(C)C(CC[C@]4(C)C3CC=C3C5CC(C)(C)CC[C@]5(C(=O)O)CC[C@]34C(=O)O)C2(C)C)[C@H](O)[C@@H](O)[C@@H]1O` (stereo partly drawn), the Potency result in experiment [1] and in experiment [2] was “inactive” each time.
As for `C[C@H](C(=O)NC1CCCC1)N(C(=O)Cn1nnc(-c2ccc3c(c2)OCO3)n1)C1CCCCC1`, the Potency result in experiment [1] and in experiment [2] was “inactive” throughout.
Consider `OC[C@H]1O[C@@H](OCCc2ccccc2)[C@H](O[C@@H]2OC[C@](O)(CO)[C@H]2O)[C@@H](O)[C@@H]1O`, for which the Potency result in experiment [1] and in experiment [2] was “inactive” in each case.
